# ± gives the standard deviation of the averaged measurements.
# Columns and labels:
# Assay in all cases: control-subtracted net OSN firing rate; higher = stronger neuronal activation
# Settings in all cases: odorant dilution (vol/vol): 1/100
# allyl isothiocyanate = compound: C=CCN=C=S [allyl isothiocyanate]
# Method in brief: (§1)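 Responses come from single sensillum recordings of palp or antennal olfactory sensory neurons in 1–5-day-old fed female Scaptomyza species or D. melanogaster wild-type, mutant or at1 empty-neuron lines with Or42a homologs. Stimuli were 1 s pulses of odorant at 1:100 vol/vol in mineral oil or dimethyl sulfoxide into 16 ml/min filtered air. Spikes from 0.2 s after onset, counted over 0.5 s, were background-subtracted, doubled, solvent-corrected and averaged over replicates.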
# isobutyl isothiocyanate = compound: CC(C)CN=C=S [isobutyl isothiocyanate]
# Method in brief: as §1
# sec-butyl isothiocyanate = compound: CCC(C)N=C=S [sec-butyl isothiocyanate]
# Method in brief: as §1
# cinnamaldehyde = compound: O=C/C=C/c1ccccc1 [cinnamaldehyde]
# Method in brief: as §1
# phenethyl isothiocyanate = compound: S=C=NCCc1ccccc1 [phenethyl isothiocyanate]
# Method in brief: as §1
# butyl isothiocyanate = compound: CCCCN=C=S [butyl isothiocyanate]
# Method in brief: as §1
Target,control-subtracted net OSN firing rate (allyl isothiocyanate),control-subtracted net OSN firing rate (isobutyl isothiocyanate),control-subtracted net OSN firing rate (sec-butyl isothiocyanate),control-subtracted net OSN firing rate (cinnamaldehyde),control-subtracted net OSN firing rate (phenethyl isothiocyanate),control-subtracted net OSN firing rate (butyl isothiocyanate)
S. pallida pb2a-like,9 ± 9.5 spikes/s,5.33 ± 6.4 spikes/s,10.7 ± 9.5 spikes/s,6.67 ± 4.8 spikes/s,3.67 ± 4.6 spikes/s,
S. pallida pb1a-like,109 ± 21 spikes/s,26 ± 12 spikes/s,17.3 ± 13 spikes/s,19.3 ± 13 spikes/s,3 ± 4.3 spikes/s,
S. hsui pb3b-like,-2.67 ± 4.5 spikes/s,-1.33 ± 3.9 spikes/s,-3 ± 1.7 spikes/s,2.67 ± 15 spikes/s,-3 ± 5.8 spikes/s,
S. flava pb3a-like,6 ± 8.3 spikes/s,4.67 ± 6.8 spikes/s,0.333 ± 11 spikes/s,-2 ± 10 spikes/s,3.33 ± 9.1 spikes/s,
S. hsui pb1b-like,-15 ± 6.4 spikes/s,-3.33 ± 8.7 spikes/s,4.33 ± 7.4 spikes/s,6 ± 16 spikes/s,-3 ± 7.1 spikes/s,
Canton-S (D. melanogaster) pb3a,7.56 ± 4.9 spikes/s,1.5 ± 6 spikes/s,3.67 ± 8 spikes/s,0 ± 8.4 spikes/s,1.17 ± 5.8 spikes/s,
S. hsui pb2a-like,-2 ± 4.7 spikes/s,2 ± 7.3 spikes/s,2 ± 4.7 spikes/s,2.67 ± 8.2 spikes/s,0.333 ± 5 spikes/s,
"Or67dGal4, UAS-Sfla Or42a4 at1",131 ± 22 spikes/s,87 ± 27 spikes/s,29.7 ± 21 spikes/s,,,
S. hsui pb2b-like,0.667 ± 4.1 spikes/s,7 ± 8.2 spikes/s,5.33 ± 6.3 spikes/s,11 ± 9.8 spikes/s,-0.333 ± 6 spikes/s,
Canton-S (D. melanogaster) pb2a,1.69 ± 6.9 spikes/s,1.43 ± 7.3 spikes/s,5.43 ± 6.9 spikes/s,4.29 ± 8.4 spikes/s,0 ± 5 spikes/s,
"Or67dGal4, UAS-Sfla Or42a3 at1",127 ± 27 spikes/s,77.7 ± 25 spikes/s,29.4 ± 17 spikes/s,,,
S. hsui pb1a-like,124 ± 17 spikes/s,10 ± 5.1 spikes/s,8.67 ± 7.3 spikes/s,12.7 ± 16 spikes/s,3.67 ± 8.9 spikes/s,
"Or67dGal4, UAS-Dmel Or42a at1",94.3 ± 58 spikes/s,5.33 ± 7.7 spikes/s,4.33 ± 11 spikes/s,,,
S. montana pb3b-like,3 ± 7.9 spikes/s,-0.667 ± 7.8 spikes/s,3.67 ± 6.9 spikes/s,-1.67 ± 8.2 spikes/s,-2.33 ± 8.7 spikes/s,
S. flava pb1a-like,123 ± 14 spikes/s,107 ± 32 spikes/s,30.3 ± 26 spikes/s,16.7 ± 17 spikes/s,-4 ± 3.8 spikes/s,
Canton-S (D. melanogaster) pb1b,-8.93 ± 11 spikes/s,1.33 ± 9.2 spikes/s,-0.667 ± 9.4 spikes/s,2.67 ± 9.5 spikes/s,-4.44 ± 6.8 spikes/s,
"Or67dGal4, UAS-Spal Or42a at1",201 ± 39 spikes/s,42.2 ± 14 spikes/s,22.8 ± 9.7 spikes/s,,,
Canton-S (D. melanogaster) pb2b,-1.54 ± 9 spikes/s,-0.286 ± 8.4 spikes/s,0.571 ± 8.4 spikes/s,5.14 ± 12 spikes/s,-1.14 ± 8.4 spikes/s,

Target,control-subtracted net OSN firing rate (allyl isothiocyanate),control-subtracted net OSN firing rate (isobutyl isothiocyanate),control-subtracted net OSN firing rate (sec-butyl isothiocyanate),control-subtracted net OSN firing rate (cinnamaldehyde),control-subtracted net OSN firing rate (phenethyl isothiocyanate),control-subtracted net OSN firing rate (butyl isothiocyanate)
S. montana pb1a-like,126 ± 16 spikes/s,110 ± 18 spikes/s,48.3 ± 20 spikes/s,17 ± 9 spikes/s,4.67 ± 7.9 spikes/s,
S. pallida pb1b-like,-11 ± 11 spikes/s,-8.67 ± 14 spikes/s,-1 ± 13 spikes/s,4.67 ± 8.6 spikes/s,-11 ± 11 spikes/s,
S. montana pb1b-like,-19 ± 14 spikes/s,-18 ± 11 spikes/s,-8.33 ± 9.7 spikes/s,4 ± 5.4 spikes/s,3.67 ± 2.9 spikes/s,
S. flava pb1b-like,-21 ± 16 spikes/s,-26.3 ± 24 spikes/s,-2.33 ± 32 spikes/s,1.33 ± 17 spikes/s,3 ± 8.8 spikes/s,
S. pallida pb2b-like,2.33 ± 5.3 spikes/s,6 ± 4 spikes/s,8.33 ± 3.4 spikes/s,8.33 ± 7.4 spikes/s,4.33 ± 5.8 spikes/s,
S. flava pb3b-like,2 ± 14 spikes/s,-3.67 ± 24 spikes/s,-3.33 ± 16 spikes/s,4.33 ± 16 spikes/s,1.33 ± 4.3 spikes/s,
S. flava pb2a-like,-1.67 ± 6.9 spikes/s,0.667 ± 5.8 spikes/s,3 ± 7.8 spikes/s,0 ± 6.2 spikes/s,-0.667 ± 5.8 spikes/s,
S. pallida pb3b-like,-5.67 ± 14 spikes/s,-4 ± 7.9 spikes/s,5.33 ± 17 spikes/s,-6.67 ± 18 spikes/s,-5.67 ± 15 spikes/s,
S. flava pb2b-like,-0.333 ± 12 spikes/s,-4.33 ± 14 spikes/s,-0.333 ± 6.4 spikes/s,-1.33 ± 7.1 spikes/s,4 ± 15 spikes/s,
Canton-S (D. melanogaster) pb1a,134 ± 36 spikes/s,0.222 ± 8.7 spikes/s,3.56 ± 4.9 spikes/s,7.11 ± 7.2 spikes/s,2 ± 9.3 spikes/s,
Canton-S (D. melanogaster) pb3b,-3.33 ± 8.2 spikes/s,-1.5 ± 9.8 spikes/s,1.33 ± 7 spikes/s,-1.67 ± 8.6 spikes/s,0 ± 11 spikes/s,
S. hsui pb3a-like,0 ± 12 spikes/s,-4.33 ± 7.9 spikes/s,-2 ± 10 spikes/s,6.33 ± 9.9 spikes/s,-4.67 ± 13 spikes/s,
S. pallida pb3a-like,-6.33 ± 7 spikes/s,-5.67 ± 5.8 spikes/s,-5 ± 14 spikes/s,1 ± 8.3 spikes/s,-4.33 ± 8.1 spikes/s,
S. montana pb2a-like,0.667 ± 4.1 spikes/s,1.67 ± 4.5 spikes/s,3 ± 10 spikes/s,13.7 ± 10 spikes/s,2.67 ± 4.3 spikes/s,
S. montana pb2b-like,2 ± 4.2 spikes/s,3.67 ± 5.3 spikes/s,4.33 ± 6.2 spikes/s,6.67 ± 12 spikes/s,-4.33 ± 4.8 spikes/s,-0.333 ± 6 spikes/s
"Or67dGal4, UAS-Sfla Or42a2 at1",39.7 ± 29 spikes/s,-2 ± 3.1 spikes/s,-1.71 ± 6.6 spikes/s,,,
S. montana pb3a-like,9.67 ± 6.5 spikes/s,5 ± 8.5 spikes/s,1 ± 7.9 spikes/s,-2.67 ± 16 spikes/s,2.33 ± 10 spikes/s,
